# Measured values: article PMC5540273 (PLoS ONE, 2017)
# Tested on: ROCK2
# Conditions: concentration: 1 μM, replicates: in singlicate; n = 1
# 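Note: KINOMEscan kinase panel screen.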
row,Compound,%Inh [%]
1,Cl.O=S(=O)(c1cccc(F)c1)c1ccc(Nc2ncnc3cc(Br)sc23)cc1Cl [GSK306886],14
2,O=C(NCCCN1CCCC1=O)c1cnc(NCc2cc(Cl)ccc2Cl)nc1NC1CCNCC1,0
3,Cl.Cn1ccc(-c2cccc(Nc3ccnc4cc(-c5nccs5)ccc34)c2)n1 [GW525701],39
4,CC(C)(C)OC(=O)NC1CCCN(c2cc(-c3ccc4c(N)n[nH]c4c3)nc(N)n2)C1 (stereo not drawn) [GSK2286096],0
5,Cn1ccc2ncnc(Nc3ccc(Oc4cccc(Cl)c4)c(Cl)c3)c21,0
6,O=C(Nc1ccccc1)Nc1ccc(Oc2ccc3nccn3n2)cc1,0
7,CSc1nn2c(=O)cc(N3CCOCC3)nc2n1Cc1cccc(Cl)c1Cl [GSK2347225],0
8,COC(=O)c1cccc(NC(=O)NCCNc2ccnc(Nc3ccc(F)cc3)n2)c1 [GSK1379883],5
9,CCn1c(-c2ccncc2)nc2cnccc21 [SB-735216],13
10,Fc1cccc(COc2ccc(Nc3ncnc4cc[nH]c34)cc2Cl)c1,0
11,O=C(Nc1n[nH]c2nc(-c3ccco3)c(Br)cc12)c1ccc(CN2CCCC2)cc1.O=C(O)[C@H](O)[C@@H](O)C(=O)O [SB-742352],0
12,CCC(CC)(CC)n1cnc2c(N)ncnc21 [SKF-97620],0
13,O=C(CCO)NCCn1ccc2ncnc(Nc3ccc(Oc4cccc(C(F)(F)F)c4)c(Cl)c3)c21,0
14,OCCOCCn1ccc2ncnc(Nc3ccc(Oc4cccc(Cl)c4)c(Cl)c3)c21,0
15,Clc1cccc(-c2nc(Nc3ccncc3)c3ccccc3n2)c1 [GW873004],0
16,COc1ccc(NC(=O)c2ccc(-c3cc(-c4nnc(C)o4)ccc3C)cc2)cc1 [GW595885],13
17,O=C(Nc1ccccc1F)NC1CCN(c2ccnc(Nc3ccc(F)cc3)n2)C1 (stereo not drawn) [GSK1379722],16
18,Nc1nc(-c2ccc3c(N)n[nH]c3c2)cc(N2CCCCC2)n1 [GSK2228768],0

row,Compound,%Inh [%]
1,CN1CCC(n2cnc(-c3ccc(F)cc3)c2-c2ccnc(NC3CCNCC3)n2)CC1 [SB-229482],25
2,Clc1cc(Nc2ncnc3cc[nH]c23)ccc1OCc1ccccn1,0
3,COc1cc2c(Nc3cccc(NC(=O)c4ccccc4)c3)ncnc2cc1OCCCN1CCOCC1 [GSK223810],14
4,CCc1nc(-c2cccc(N(C)S(=O)(=O)c3ccccc3)c2)c(-c2ccnc(Nc3ccc(N4CCN(C(C)=O)CC4)nc3)n2)s1 [GSK1645895],0
5,Cc1ccc(O)cc1Nc1cc(C(F)(F)F)nc2ccc(-c3ccncc3)cc12 [GW630823],0
6,c1ccc(-c2ccc3c(-c4ccnc(Nc5ccc6c(c5)OCCO6)n4)cnn3n2)cc1 [GW818941],10
7,CSc1ccc(NC2=C(c3ccccc3Cl)C(=O)NC2=O)cc1 [SB-342411],0
8,CS(=O)(=O)CCNCc1ccc(-c2ccc3ncnc(Nc4ccc(OCc5ccccc5)c(Cl)c4)c3c2)o1.Cl [GW574783],21
9,COc1cc2ncnc(Nc3ccc(OCc4ccccc4Br)c(Cl)c3)c2cc1OC.Cl [GI261590],27
10,CC(C)N1CCC(n2cnc(-c3ccc(F)cc3)c2-c2ccnc(N)n2)CC1 [SB-223132],0
11,Cn1cc(-c2ccc3c(c2)CCN3C(=O)Cc2cccc(C(F)(F)F)c2)c2c(N)ncnc21 [GSK2606414],13
12,COc1ccc(Nc2nccc(N3CCC(NC(=O)c4cccc(NC(C)=O)c4)C3)n2)cc1 (stereo not drawn) [GSK1379732],50
13,Nc1nc(-c2ccc3c(N)n[nH]c3c2)cc(N2CCC[C@@H](C(=O)Nc3ccccc3)C2)n1.O=C(O)C(F)(F)F.O=C(O)C(F)(F)F [GSK2288359],61
14,CN1c2ccc(-c3ccc(C(=O)NCCO)cc3)cc2-c2[nH]ncc2S1(=O)=O,41
15,N#Cc1ccc(Oc2ccc(Nc3ncnc4cc[nH]c34)cc2Cl)cc1,0
16,Cl.c1ccc(Cn2ncc3cc(Nc4ncnc5ccccc45)ccc32)cc1 [GW273749],21
17,Nc1nccc2scc(-c3ccc4c(c3)CCN4C(=O)Cc3cc(F)ccc3F)c12 [GSK2587663],12
18,Nc1nc(-c2cccnc2)c(-c2ccnc3ccccc23)s1 [GW684083],32
